Bioassay records from PubChem.
An excerpt weighted towards active compounds, which were near 2.1% of everything screened.
D2 ag-1: activates the human D2 dopamine receptor | P14416 | HEK293 T-REx D2 cells, calcium flux agonist mode | activation, % at 2 µM | 340,000 tested, 0.53% active | AID 485358;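 active = activation over 3 SD above normal in the single-dose calcium agonist read, cut at about 30% in these data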; also: 0% is about no effect
Target sequence (P14416 whole entry, looked up): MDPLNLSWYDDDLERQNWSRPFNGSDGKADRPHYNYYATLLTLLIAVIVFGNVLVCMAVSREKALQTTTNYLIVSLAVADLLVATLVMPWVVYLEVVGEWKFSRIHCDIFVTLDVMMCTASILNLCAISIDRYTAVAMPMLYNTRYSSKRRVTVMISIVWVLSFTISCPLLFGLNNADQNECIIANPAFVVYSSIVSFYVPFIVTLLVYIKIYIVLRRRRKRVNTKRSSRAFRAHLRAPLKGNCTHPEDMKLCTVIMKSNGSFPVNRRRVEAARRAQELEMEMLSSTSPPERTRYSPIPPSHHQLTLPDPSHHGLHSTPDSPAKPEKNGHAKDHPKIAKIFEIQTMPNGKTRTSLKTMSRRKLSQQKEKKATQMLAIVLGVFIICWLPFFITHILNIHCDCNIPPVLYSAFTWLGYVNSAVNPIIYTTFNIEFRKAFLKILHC
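Tetracycline-induced HEK293 Trex cells with D2 receptor force-coupled to calcium signaling, plated overnight at 30 C and loaded with no-wash calcium dye. Calcium flux read kinetically for 180 s after compound addition; responses flag agonists.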
D2 antagonist: antagonizes the human D2 dopamine receptor | P14416 | HEK293 TREx D2 cells, calcium flux, dopamine EC80 | inhibition, % at 10 µM | 340,000 tested, 2% active | AID 485344; in the data active = inhibition above about 30%; inactive = below that, where a call was filed; also: 0% is about no effect
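Dopamine at EC80 is the agonist stimulus; test compounds precede it by 180 s. Calcium flux read kinetically in a force-coupled, inducible HEK293 T-REx D2 cell line.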
LDHA block: blocks human lactate dehydrogenase A; purified LDHA, NADH/diaphorase-resazurin fluorescence; hits give low values; activity change, % (values are at about 110 or 230 µM); P00338; 480,000 tested, 0.15% active; in the data active = activity change below about -30%; inconclusive = mostly about -25% to -30%;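 also: plate controls were DMSO wells for no effect and wells without enzyme for full effect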
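Enzyme activity of human lactate dehydrogenase 5 (2 nM; 0.06 mM NADH, 0.2 mM pyruvate, 5 min, RT) is measured via a resazurin/diaphorase fluorescence readout of residual NADH.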
D2 PAM-1: positive allosteric modulators of human D2 dopamine receptor; DiscoveRx D2 beta-arrestin cells, luminescence, 90 min; 100% = 57 uM dopamine signal; potentiation, % (concentration not given with the values); 360,000 tested, 0.23% active; AID 624464; in the data active = potentiation above about 50%; inconclusive = mostly about 30% to 49%
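PathHunter beta-arrestin assay in DiscoveRx D2 cells. Compounds were added with an EC20 of dopamine (50 nM final) for 90 min at 37 deg C. Luminescence was read 1 h after detection reagent, with 57 uM dopamine as the EC100 control.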
D2 ag-2: activates the human D2 dopamine receptor. AID 624465. P14416. DiscoveRx PathHunter D2 beta-arrestin, luminescence, 90 min; 100% = 57 uM dopamine signal. 360,000 tested, 0.084% active. activation, % (concentration not given with the values); in the data active = activation above about 40%; inconclusive = between about 15% and that limit
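Agonist mode: compounds alone added to overnight-plated D2 PathHunter cells for 90 min at 37 C, with 57 uM final dopamine (EC100) defining full response. Beta-arrestin recruitment detected by chemiluminescent reagent, read after 1 h at ambient temperature.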
D2 PAM-2: positive allosteric modulators of human D2 dopamine receptor; P14416; potentiation, % at 10 µM; HEK293 T-REx D2, calcium flux, EC20 dopamine potentiation; 340,000 tested, 0.34% active;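 active = potentiation over 3 SD above the plate norm, cut at about 30% in these data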; also: 0% is about no effect
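Using a no-wash calcium dye in inducible, force-coupled HEK293 Trex cells expressing D2, we tracked fluorescence each second for 180 s after compound, then for 180 s after EC20 dopamine to detect augmented signalling.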
* marks the source's active call; other numbers are inactive results; u = inconclusive; x = no result shown.

SMILES	D2 ag-1	D2 antagonist	LDHA block	D2 PAM-1	D2 ag-2	D2 PAM-2
CCc1cccc(NC(=O)CCS(=O)(=O)c2ccc3c(c2)oc(=O)n3C)c1	x	x	5	x	x	x
O=C(CCCc1c[nH]c2ccccc12)Nc1ccc(Br)cc1	x	x	8	x	x	x
Cc1cc(OC(C)C(=O)NC2CCN(Cc3ccccc3)CC2)c2c(C)cc(=O)oc2c1 (stereo not drawn)	-1	73*	-2	-33	3	-19
CSc1ccc(C(=S)N2CCN(CCO)CC2)cc1	-1	-21	-7	-12	-3	10
CC(C)(C)c1cc(NC(=O)COC(=O)c2ccc3c(=O)n4c(nc3c2)CCC4)n(-c2ccccc2)n1	0	-10	-2	3	0	46*
COc1ccc(/C(N)=N/OC(=O)c2ccc3c(c2)OCO3)cc1OC	0	-10	-2	84*	12	1
Cn1cc(S(=O)(=O)CC(=O)Nc2ccc(Br)cc2)c2ccccc21	-1	39*	-2	-10	-2	-13
COC(=O)c1ccc(CNC(=O)c2ccc(F)cc2)cc1	x	x	-1	x	x	x
O=C(Oc1cccc2ccccc12)c1ccco1	0	-1	2	2	-3	-3
Clc1cccc(-c2cc3nc4c(c(N5CCN(c6cnccn6)CC5)n3n2)CCCC4)c1	1	41*	-3	-13	-1	1
CCCCN1C(=O)C(O)(CC(=O)c2cccnc2)c2ccccc21 (stereo not drawn)	x	x	5	x	x	x
Cc1ccccc1OCC(=O)NCC(=O)N/N=C/c1cccc([N+](=O)[O-])c1	1	-8	x	x	x	-2
COc1ccc(C(=O)Nc2ccc3oc(-c4ccncc4)nc3c2)cc1Br	x	x	-33*	x	x	x
O=[N+]([O-])c1cc(Cl)ccc1NCCNS(=O)(=O)c1ccccc1	0	-16	-5	-15	-6	0
CN(C)Cc1nc2c(c(=O)[nH]1)C1(CCCCC1)Cc1ccccc1-2	1	37*	1	-16	-3	-5
CC1(C)CCCC(C)(C#CCN2CCN(C(c3ccccc3)c3ccccc3)CC2)O1 (stereo not drawn)	x	x	-6	x	x	x
CCN(C(=O)C(=O)c1c(C)n(C)c2ccccc12)c1ccccc1	x	x	0	x	x	x
CC(C)NCC(O)c1ccc(O)c(O)c1 (stereo not drawn)	5	17	9	-2	-1	33*
Cc1c(NC(=O)COc2ccc3ccccc3c2)c(=O)n(-c2ccccc2)n1C	0	7	-23	-3	-3	35*
CCOc1ccc(NC(=O)CN(C)C(=O)CN2C(=O)c3ccc([N+](=O)[O-])cc3C2=O)cc1OCC	-1	-20	-2	57*	6	6
Cc1cc(C)nc(SCC(=O)N2CCC(C(N)=O)CC2)n1	1	-14	-6	3	-5	30*
CC(C)c1ccc(NC(=O)C2CC(=O)N=C(N)S2)cc1 (stereo not drawn)	0	-3	-2	109*	u	20
Cn1cnnc1-c1ccc(NS(=O)(=O)c2ccc3c(c2)CCC3)cc1	x	x	3	x	x	x
Cc1cc(C)c2c(C)c(C(=O)NCC(c3ccco3)N3CCCC3)oc2c1 (stereo not drawn)	x	x	2	x	x	x
COC(=O)c1cc2c(=O)c3ccccc3oc2nc1C	0	0	-2	-6	-2	12
SMILES	D2 ag-1	D2 antagonist	LDHA block	D2 PAM-1	D2 ag-2	D2 PAM-2
O=C(N/N=C/c1ccoc1)c1ccc([N+](=O)[O-])cc1	1	10	1	-1	0	-7
Cc1ccc(C2(c3ccc(C)cc3)SC(=S)c3ccccc32)cc1	x	x	1	x	x	x
COc1ccc2c(c1OC)C(=O)N1c3ccccc3C(=O)N(c3ccccc3)C21 (stereo not drawn)	-1	-5	-1	18	2	1
Clc1cccc(/C=N/Nc2ccc(Cl)c(Cl)c2)c1	x	x	8	x	x	x
Cc1cc(N)nc(SCC(=O)N2C(C)CCCC2C)n1 (stereo not drawn)	1	-23	-10	-4	0	34*
CCCCNC(=O)c1cc2c(C)cc(C)cc2[nH]1	-2	34*	-3	-23	-2	-24
CCc1cccc(NC(=O)COC(=O)/C=C/c2cccs2)c1	0	31*	-4	-6	-4	-7
CC1=C(C(=O)OC(C)(C)C)C(c2ccc(C(C)C)cc2)NC(=S)N1 (stereo not drawn)	x	x	3	x	x	x
O=C(Nc1cccnc1)c1cc(-c2ccc(Cl)cc2Cl)on1	1	35*	-6	-2	3	7
O=C(CCN1C(=O)/C(=C/c2ccc(F)cc2)SC1=S)NC1C=CS(=O)(=O)C1 (stereo not drawn)	0	-9	-4	-8	1	56*
Oc1ccc2ccccc2c1CNn1cnnc1	0	33*	10	-3	1	-7
O=C(CN1C(=O)N/C(=C\c2cccn2-c2cccc(C(=O)O)c2)C1=O)Nc1ccc(F)cc1	x	x	-5	x	x	x
O=C(CCc1nc2ccccc2c(=O)[nH]1)Nc1ccc(N2CCCCC2)cc1	-5	77*	-3	-10	1	-3
Cc1ccc(/C=N/N2CCN(Cc3ccc(C)cc3)CC2)cc1	0	55*	-1	-13	1	-20
O=C(NCC(O)COc1ccc([N+](=O)[O-])cc1)Nc1ccccc1 (stereo not drawn)	0	-25	-4	-6	-2	-9
O=c1ccc2ccc(OS(=O)(=O)c3ccc4c(c3)CCCC4)cc2o1	x	x	2	x	x	x
O=[N+]([O-])c1cc(-n2cnnn2)ccc1N1CCC(Cc2ccccc2)CC1	0	32*	-4	9	2	-12
N#C/C(=C/c1ccc(N2CCOCC2)o1)C(=O)Nc1ccccc1	40*	9	3	-8	0	8
COc1ccc(OC)c(CN2CCCCCC2)c1	-1	-7	-20	-15	-1	-8
COc1ccc(O)c(/C=N/NC(=O)c2ccc(CSc3nc(C)cc(C)n3)cc2)c1	0	-2	-11	14	1	0
CC(=O)O[C@]1(C(C)=O)CC[C@H]2[C@@H]3C=C(Cl)C4=CC(=O)CC[C@]4(C)[C@H]3CC[C@@]21C	1	-5	-4	-3	-4	8
CCN1CCN(S(=O)(=O)c2ccc(NC(=O)CCc3ncc(-c4ccc(F)cc4)o3)cc2)CC1	x	x	10	x	x	x
CCc1nnc(N/N=C/c2c(F)cccc2Cl)n1N	-1	2	19	15	41*	-2
COc1ccccc1N1CCN(CC(=O)Nc2ncc3c(n2)CC(C)CC3=O)CC1 (stereo not drawn)	x	x	-7	x	x	x
CCC(COC)Oc1cc(NCc2ccccc2)c2ncn(C(C)C)c2c1 (stereo not drawn)	0	-5	24	2	65*	15
CCN(Cc1ccc2c(c1)OCCO2)C(=O)CN1C(=O)NC2(CCCCC2)C1=O	1	41*	-1	-3	-2	4
c1csc(C2=Nn3c(nnc3-c3ccncc3)SC2)c1	1	21	-3	20	-2	32*
O=C(Nc1cccnc1-n1cccn1)c1cccc(NC(=O)c2cccs2)c1	x	x	-4	x	x	x
